This note sets out measurements from the supplement of paper PMC6953052.

± gives the standard deviation of the averaged measurements. In all, about 1,700 compounds were measured (“fraction of GFP-LC3-positive cells (≥5 vesicles/cell)”: median about 0.43, highest 2% from about 0.81 on). Only a selection was taken, and the highest values are over-represented in it overall.

The test system of this assay is CbCln3 Δex7/8/Δex7/8 GFP-LC3 cerebellar neuronal cells. The assay can be described thus: fraction of GFP-LC3-positive cells (≥5 vesicles/cell); higher = more autophagosome accumulation. The procedure, abridged:
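Compound (~50 nL in DMSO) was pin-transferred in duplicate onto wild-type or mutant CbCln3 cerebellar cells stably expressing GFP-LC3, seeded at 2 × 10^3/well in 384-well plates, for 24 h at 33 °C. After fixation in 3.2% PFA, three fields per well were imaged at 10×. The value reported is the duplicate average of the fraction of cells meeting a vesicle-count threshold, with CellProfiler counting GFP-LC3 vesicles per cell and out-of-focus images excluded. Cells met the threshold at 5 or more vesicles.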
For `CCCCCCCCCCCCCCC[C@@H](O)[C@H](CO)NC(=O)CCCCCCC` [C8 Dihydroceramide], the “fraction of GFP-LC3-positive cells” value was 0.428.

On to `CCCCCCCCCCCCCCC[C@@H](O)[C@H](CO)NC(=O)CCCCCCC`, for which the “fraction of GFP-LC3-positive cells” value was found to be 0.494.

On to `CN(CCc1ccc(Cl)c(Cl)c1)CC(O)COc1ccc(NS(C)(=O)=O)cc1` (stereo unspecified), for which the “fraction of GFP-LC3-positive cells” value was found to be 0.503.

For the compound `CC(=N)NCc1cccc(CN)c1`, the “fraction of GFP-LC3-positive cells” value was 0.371.

For the compound `Cc1c(N(C)CS(=O)(=O)[O-])c(=O)n(-c2ccccc2)n1C.[Na+]` [Dipyrone], the “fraction of GFP-LC3-positive cells” value is 0.447.

For `O=c1c(O)c(-c2ccc(O)cc2)oc2cc(O)cc(O)c12` [Kaempferol], the “fraction of GFP-LC3-positive cells” value was 0.294.

Turning to `O=C1C=CC(=O)c2c1ccc1c2ccc2ccccc21` [Chrysene-1,4-quinone], the “fraction of GFP-LC3-positive cells” value came out at 0.883.

Regarding `O=C1CCc2c(ccc3ccccc23)O1` [Splitomycin], the “fraction of GFP-LC3-positive cells” value worked out at 0.354.

Turning to `N=C(N)NS(=O)(=O)c1ccc(N)cc1` [Sulfaguanidine], the “fraction of GFP-LC3-positive cells” value came out at 0.43.

With `CN(C)CC/C=C1\c2ccccc2COc2ccccc21.Cl` [Doxepin hydrochloride], the “fraction of GFP-LC3-positive cells” value stood at 0.567.

With `CCCc1c(OCCCCc2nnn[nH]2)ccc(C(C)=O)c1O`, the “fraction of GFP-LC3-positive cells” value stood at 0.398 ± 0.011.

Consider `Cc1c(N)c(=O)n(-c2ccccc2)n1C` [Ampyrone], for which the “fraction of GFP-LC3-positive cells” value worked out at 0.49.

As to `CO[C@@H]1[C@H](N(C)C(=O)c2ccccc2)C[C@H]2O[C@]1(C)n1c3ccccc3c3c4c(c5c6ccccc6n2c5c31)C(=O)NC4`, the “fraction of GFP-LC3-positive cells” value turned out to be 0.636.

In the case of `O=P(O)(O)C(O)c1ccc2ccccc2c1` (stereo unspecified), the “fraction of GFP-LC3-positive cells” value is 0.425.

For `CN(C)CC/C=C1\c2ccccc2CSc2ccccc21.Cl` [Dosulepin hydrochloride], the “fraction of GFP-LC3-positive cells” value was 0.637.

In the case of `CN(C)CCn1nnnc1SCC1=C(C(=O)O)N2C(=O)[C@@H](NC(=O)Cc3csc(N)n3)[C@H]2SC1.Cl` [Cefotiam hydrochloride], the “fraction of GFP-LC3-positive cells” value worked out at 0.488.

Turning to `CCCCC/C=C\C[C@@H](O)/C=C/C=C/C=C/[C@@H](O)CCCC(=O)O` [5(S),12(R)-DiHETE all trans], the “fraction of GFP-LC3-positive cells” value was determined as 0.354.

With `Nc1cc(N2CCCCC2)nc(N)[n+]1OS(=O)(=O)[O-]`, the “fraction of GFP-LC3-positive cells” value stood at 0.38.

Turning to `CCCC(=O)Nc1ccc(OCC(O)CNC(C)C)c(C(C)=O)c1.Cl` (stereo unspecified) [Acebutolol hydrochloride], the “fraction of GFP-LC3-positive cells” value worked out at 0.518.

With `CN(C(=O)CN(CCO)CC(=O)N(C)C(C)(C)Cc1ccccc1)C(C)(C)Cc1ccccc1` [Oxethazaine], the “fraction of GFP-LC3-positive cells” value worked out at 0.384.

On to `CCCCC[C@H](O)/C=C/[C@H]1[C@H](O)CC(=O)[C@@H]1CCCCCCC(=O)O` [Prostaglandin E1], for which the “fraction of GFP-LC3-positive cells” value was found to be 0.349.

On to `CCCCC[C@H](O)/C=C/[C@H]1[C@H](O)CC(=O)[C@@H]1CCCCCCC(=O)O`, for which the “fraction of GFP-LC3-positive cells” value is 0.346.

On to `O=c1[nH]c2cc(C(F)(F)F)ccc2n1-c1cc(C(F)(F)F)ccc1O`, for which the “fraction of GFP-LC3-positive cells” value stood at 0.292.

In the case of `C[n+]1ccccc1/C=N/O.[Cl-]` [Pralidoxime chloride], the “fraction of GFP-LC3-positive cells” value was 0.428.

For the compound `Clc1ccc(COC(Cn2ccnc2)c2ccc(Cl)cc2Cl)c(Cl)c1` (stereo unspecified) [Miconazole], the “fraction of GFP-LC3-positive cells” value turned out to be 0.337.

Regarding `CC1(C)S[C@@H]2[C@H](NC(=O)[C@H](N)c3ccccc3)C(=O)N2[C@H]1C(=O)OC1OC(=O)c2ccccc21.Cl` (stereo partly specified) [Talampicillin hydrochloride], the “fraction of GFP-LC3-positive cells” value amounted to 0.422.

`CN/C(=N/CCSCc1nc[nH]c1C)NC#N` [Cimetidine]: the “fraction of GFP-LC3-positive cells” value was determined as 0.473.

Take `Cn1cnc([N+](=O)[O-])c1Sc1ncnc2[nH]cnc12` [Azathioprine]: the “fraction of GFP-LC3-positive cells” value was 0.388.

Turning to `CCCCC/C=C\C/C=C\C/C=C\C/C=C\CCCC(=O)O[C@@H](CO)COCCCCCCCCCCCCCCCC` [1-Hexadecyl-2-arachidonoyl-glycerol], the “fraction of GFP-LC3-positive cells” value came out at 0.517.

Turning to `CCCCC/C=C\C/C=C\C/C=C\C/C=C\CCCC(=O)O[C@@H](CO)COCCCCCCCCCCCCCCCC`, the “fraction of GFP-LC3-positive cells” value is 0.311.

On to `CC(C)n1c(/C=C/[C@H](O)C[C@H](O)CC(=O)[O-])c(-c2ccc(F)cc2)c2ccccc21.[Na+]` [Fluvastatin sodium salt], for which the “fraction of GFP-LC3-positive cells” value amounted to 0.123.

As for `CC(CNC1CCCCC1)OC(=O)c1ccccc1.Cl` (stereo unspecified) [Hexylcaine hydrochloride], the “fraction of GFP-LC3-positive cells” value amounted to 0.411.

`O=C1NC(=O)C(c2ccccc2[N+](=O)[O-])=C1Nc1ccc(O)c(Cl)c1`: the “fraction of GFP-LC3-positive cells” value is 0.364.

For the compound `CN[C@@H]1C(O[C@H]2O[C@H](CO)[C@@H](N)[C@H](O)[C@H]2O)O[C@H]2C[C@@H](N)[C@@H](O[C@H]3[C@H](O)[C@@H](O)[C@H](N)C[C@@H]3N)OC2[C@@H]1O` (stereo partly specified) [Apramycin], the “fraction of GFP-LC3-positive cells” value worked out at 0.274.

In the case of `CCCCCCCCCC(=O)N[C@@H](CCCN=C(N)N)C(=O)N[C@H](C(=O)N[C@@H](CCCCN)C(=O)N[C@@H](CCCN=C(N)N)C(=O)CCl)C(C)C`, the “fraction of GFP-LC3-positive cells” value was determined as 0.536.

Regarding `CCCCC/C=C\C/C=C\CC1OC1C/C=C\CCCC(=O)O` (stereo unspecified), the “fraction of GFP-LC3-positive cells” value came out at 0.392.

On to `CCCCC/C=C\C/C=C\CC1OC1C/C=C\CCCC(=O)O` (stereo unspecified) [8,9-Epoxyeicosatrienoic acid], for which the “fraction of GFP-LC3-positive cells” value stood at 0.41.

Consider `CCCCCC/C=C/CCCCCCCCC(=O)O` [10(Z)-Heptadecenoic acid], for which the “fraction of GFP-LC3-positive cells” value turned out to be 0.419.

Consider `CCCC[C@@H](C=O)NC(=O)OC(C)(C)C`, for which the “fraction of GFP-LC3-positive cells” value was 0.447.

Take `COc1c2occc2c(OC)c2c(=O)cc(C)oc12` [Khellin]: the “fraction of GFP-LC3-positive cells” value was 0.508.

Take `Cl.c1cnc(N2CCN(Cc3ccc4c(c3)OCO4)CC2)nc1` [Piribedil hydrochloride]: the “fraction of GFP-LC3-positive cells” value amounted to 0.496.

As for `Clc1ccc(COC(Cn2ccnc2)c2ccc(Cl)cc2Cl)cc1.O=[N+]([O-])O` (stereo unspecified) [Econazole nitrate], the “fraction of GFP-LC3-positive cells” value came to 0.353.

Regarding `COC(=O)C1=C(C)NC(C)=C([N+](=O)[O-])C1c1ccccc1C(F)(F)F` (stereo unspecified), the “fraction of GFP-LC3-positive cells” value came out at 0.449.

Take `CC(=O)N(CC(C)C(=O)O)c1c(I)cc(I)c(N)c1I` (stereo unspecified) [Iocetamic acid]: the “fraction of GFP-LC3-positive cells” value worked out at 0.312.

Regarding `COc1cc(S(C)=O)ccc1-c1nc2ncccc2[nH]1` (stereo unspecified) [Sulmazole], the “fraction of GFP-LC3-positive cells” value turned out to be 0.364.

As to `CN(C)CCCN1c2ccccc2Sc2ccccc21.Cl` [Promazine hydrochloride], the “fraction of GFP-LC3-positive cells” value is 0.434.

As for `C#C[C@]1(O)CC[C@H]2[C@@H]3CCC4=C(CCC(=O)C4)[C@H]3CC[C@@]21C` [Norethynodrel], the “fraction of GFP-LC3-positive cells” value was 0.389.

As to `COc1ccc2cc([C@@H](C)C(=O)[O-])ccc2c1.[Na+]` [(R) -Naproxen sodium salt], the “fraction of GFP-LC3-positive cells” value stood at 0.478.

Turning to `Cl.NC(CO)C(=O)NNCc1ccc(O)c(O)c1O` (stereo unspecified) [Benserazide hydrochloride], the “fraction of GFP-LC3-positive cells” value amounted to 0.411.

Take `CC(C)(C)c1cc(O)c(C(C)(C)C)cc1O` [2,5-ditertbutylhydroquinone]: the “fraction of GFP-LC3-positive cells” value worked out at 0.696.

Take `COc1cc2nc(N(C)CCCNC(=O)C3CCCO3)nc(N)c2cc1OC.Cl` (stereo unspecified) [Alfuzosin hydrochloride]: the “fraction of GFP-LC3-positive cells” value turned out to be 0.474.
